# According to PubChem BioAssay AID2546 (National Center for Advancing Translational Sciences (NCATS), 2010):
# The whole screen tested about 310,000 compounds, of which about 11,000 (3.5%) were called active. Inconclusive results (about 8%) are left out. The entries come from a sample that favours actives as a whole. Values without a mark were called inactive. Calls follow the shape of the dose curve; as a rule, active = well fitted inhibition curve with a large enough effect; inconclusive = small, poorly fitted or top-dose-only effect, or effect the other way; inactive = flat fitted curve, though single readings scatter.
# Test: VP16 counterscreen qHTS for inhibitors of ROR gamma transcriptional activity;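 also: Gal4-VP16 expression switched on by copper sulfate through the metallothionein promoter; nearly all actives have a fitted effect of over 50% in size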
# Settings: Drosophila S2 Gal4-VP16 UAS-luciferase, luminescence, 20 h; series mostly up to 53.6 µM; activity, negative = inhibition: at the top concentration
# % is scaled to controls: 0 for no effect and ±100 for the full control effect; potency is read from the fitted curve at half-maximal effect.
Structure (SMILES),"activity, negative = inhibition",Potency
Cc1nc2ccccc2c(C)c1C(=O)c1ccc(F)cc1,10.9%,–
Cc1ccc(S(=O)(=O)CC(=O)Nc2nnc(C)s2)cc1,0.532%,–
CCN(CC(=O)NC(=O)NCc1ccccc1)Cc1nc2ccccc2c(=O)[nH]1,–,2.24 µM (active)
CCCC[C@]12Cc3cc(OC)c(OC)cc3C(O1)C1=C(CC3(CCCCC3)OC1=O)O2,7.46% [at 10 µM],–
CCOC(=O)c1sc(NC(=O)c2cc(S(=O)(=O)N3CCOCC3)ccc2C)nc1C,8.12%,–
O=C(Nc1cccnc1)c1cccc(S(=O)(=O)N2CCCC2)c1,20.1%,–
O=C(NC1CCCC1)C(c1c(F)cccc1Cl)N(C(=O)c1csnn1)C1CC1 (centres undefined),2.27%,–
CCN(CC)CCn1cnc2c1c(=O)[nH]c(=O)n2Cc1ccccc1,-2.59%,–
Oc1ccc2ccccc2c1N=Nc1nccs1,–,3.55 µM (active)
COc1cc(C(=O)NCc2nnc(SCC(=O)Nc3nc4ccc(C)cc4s3)o2)cc(OC)c1OC,–,3.16 µM (active)
Cc1ccc(NC(=O)C(=O)NCc2ccco2)c(C)c1,21.4%,–
COc1ccc(C(=O)NC2CCN(C(=S)NCCc3ccccc3)CC2)cc1,6%,–
C/C(=N\OCC(=O)O)c1ccc(Cl)cc1,-2.96%,–
O=C(c1ccc2nc(N3CCOCC3)sc2c1)N1CCN(c2ccc(Cl)cc2)CC1,-4.01%,–
CC(=O)N/C(=N/c1nc(C)cc(C)n1)Nc1ccc(F)cc1F,5.33%,–
Cc1ccc(/C=N/NC(=S)Nc2cccc(S(=O)(=O)N(C)C)c2)o1,–,15.8 µM (active)
CC1CCCCN1C(=S)NCc1ccccc1 (centres undefined),22.1%,–
c1ccc(CSCCc2ccncc2)cc1,2.21%,–
OC(c1nc2ccc(F)cc2[nH]1)C(O)c1nc2ccc(F)cc2[nH]1 (centres undefined),-3.31%,–
C/C(=N\c1nc2ccccc2n1C)c1cc(Cl)ccc1O,-2.88%,–
Cc1ccc(OCC(=O)Nc2ccc(N3CCN(C(=O)c4ccco4)CC3)cc2)c(C)c1,0.609%,–
N#C/C(C(=S)Nc1ccccc1)=C1/NN=C(N2CCOCC2)N1c1ccccc1,–,4.47 µM (active)
CC(C)(C)c1ccc(Cn2nnc3c(=O)[nH]c(C4CCCN(C(=O)c5ccco5)C4)nc32)cc1 (centres undefined),-1.24%,–
CC(C)c1ccc(NC2CCCN(C(=O)c3ccncc3)C2)cc1 (centres undefined),–,1.58 µM (active)
C=C(C)COc1ccc(-c2n[nH]c(C)c2-c2ccccc2OC)c(O)c1,–,14.1 µM (active)
C=CCNC(=S)NNC(=O)c1cc(Cl)ccc1OC,-14%,–
CC(C)CC(=O)c1c[nH]c(C(=O)NCc2ccccc2)c1,-0.114%,–
Cc1ccc(NC(=O)C2CCN(S(=O)(=O)c3ccc4c(c3)NC(=O)CO4)CC2)cc1C,-5.61%,–
CN1C(=O)/C(=C/c2ccc(C(=O)NC3CCCC3)cc2)Oc2ccccc21,4.63%,–
